Measurements as given in PubChem BioAssay (Tox21).
Several values for one entry are separate records, joined by “and”; a condition that tells them apart may be missing. Identical values can stand only once. Inconclusive results are not listed. Activity calls are given as the source filed them. Unless noted, calls come from the whole dose curve.

Tests used:
[1] = qHTS assay to identify small molecule antagonists of the vitamin D receptor (VDR) signaling pathway - cell viability counter screen (AID 743225; active = well fitted curve in the direction sought with a large enough effect in the repeat runs; an effect the other way counts as inactive or inconclusive; note: nearly all actives have a fitted effect of over 50% in size; note: potency is the fitted concentration of half-maximal effect; for viability change, negative = cytotoxic: % is set by controls: 0 for no effect and ±100 for the full control effect)
In short: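 Same-well multiplex: following 16 h treatment of HEK 293T cells carrying a UAS-driven beta-lactamase reporter with compound and agonist (3 nM final), and a 2 h FRET substrate step, CellTiter-Glo was added and luminescence read after 30 min.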

[2] = qHTS assay to identify small molecule agonists of the NFkB signaling pathway - cell viability counter screen (AID 1159515); note: nearly all actives have a fitted effect of over 55% in size; note: potency is the fitted concentration of half-maximal effect; for activity, negative = cytotoxic: series mostly up to about 61 µM; % is set by controls: 0 for no effect and ±100 for the full control effect
In short: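 Cells are seeded (2,000 NFkB-bla ME-180 per well), rested overnight, and dosed with DMSO-dissolved compounds for 5 hr at 37 C. Viability is then read by CellTiter-Glo luminescence after 30 min at room temperature.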

[3] = qHTS assay to identify small molecule agonists of the endoplasmic reticulum stress response signaling pathway (AID 1159516; active = well fitted activation curve with a large enough effect in the signal ratio in the repeat runs, not every such curve was filed as active; the % refers to the signal ratio; note: % is set by controls: 0 for no effect and ±100 for the full control effect)
In short: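 Cells are seeded at 1,500 per well and incubated overnight. Compounds in DMSO are added for 5 hr at 37 C, then beta-lactamase FRET substrate for 2 hr at room temperature, and fluorescence at 460 and 530 nm is measured.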

[4] = qHTS assay to identify small molecule agonists of the endoplasmic reticulum stress response signaling pathway - cell viability counter screen (AID 1159517);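 note: HeLa cells carrying an ER stress response element beta-lactamase reporter; series mostly up to about 61 µM; % is set by controls: 0 for no effect and ±100 for the full control effect; nearly all actives have a fitted effect of over 50% in size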
In short: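 Steps: seed 1,500 ESRE-bla HeLa cells per well; incubate overnight at 37 C, 5% CO2; add compounds in DMSO for 5 hr; run FRET substrate 2 hr RT; add CellTiter-Glo, wait 30 min, read luminescence.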

[5] = qHTS assay to identify small molecule antagonists of the retinoid-related orphan receptor gamma (ROR-gamma) signaling pathway - cell viability counter screen (AID 1159520; active = well fitted curve in the direction sought with a large enough effect in the repeat runs; an effect the other way counts as inactive or inconclusive; note: % is set by controls: 0 for no effect and ±100 for the full control effect; nearly all actives have a fitted effect of over 50% in size)
In short: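 Tet-on ROR gamma CHO cells were given compounds for 2 hr, then doxycycline hyclate at 1 uM final, and incubated 16 hr at 37 C. Viability was measured as ATP content by CellTiter-Glo luminescence.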

[6] = molecular target: Retinoic acid receptor RXR-alpha (Homo sapiens) (UniProt P19793); test: qHTS assay to identify small molecule agonists of the RXR signaling pathway (AID 1159527); note: nearly all actives have a fitted effect of over 35% in size; note: potency is the fitted concentration of half-maximal effect
Sequence of Retinoic acid receptor RXR-alpha (Homo sapiens) (P19793 whole entry, looked up): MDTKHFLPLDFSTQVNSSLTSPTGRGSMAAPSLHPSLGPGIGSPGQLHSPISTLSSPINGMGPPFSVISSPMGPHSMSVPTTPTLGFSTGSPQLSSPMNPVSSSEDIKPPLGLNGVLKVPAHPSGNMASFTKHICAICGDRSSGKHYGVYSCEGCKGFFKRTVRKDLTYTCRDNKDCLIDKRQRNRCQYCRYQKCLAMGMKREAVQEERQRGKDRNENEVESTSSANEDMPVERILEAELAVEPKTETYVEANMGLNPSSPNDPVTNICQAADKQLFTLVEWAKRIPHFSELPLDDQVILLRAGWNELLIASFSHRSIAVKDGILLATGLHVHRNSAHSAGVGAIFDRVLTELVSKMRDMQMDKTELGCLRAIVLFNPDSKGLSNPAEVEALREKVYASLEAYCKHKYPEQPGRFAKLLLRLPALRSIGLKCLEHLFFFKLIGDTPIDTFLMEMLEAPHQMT
In short: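 Compounds in DMSO were added to RXR-alpha-UAS-bla HEK 293T cells kept in 2% charcoal-stripped serum, and incubated 16 hr at 37 C with 5% CO2. Reporter signal came from a 2 hr B/G FRET substrate step.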

[7] = qHTS assay to identify small molecule agonists of the RXR signaling pathway - cell viability counter screen (AID 1159529; active = well fitted curve in the direction sought with a large enough effect in the repeat runs; an effect the other way counts as inactive or inconclusive; note: nearly all actives have a fitted effect of over 50% in size; note: potency is the fitted concentration of half-maximal effect)
In short: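 Counter screen: CellTiter-Glo luminescence. Cells: RXR-alpha-UAS-bla HEK 293T. Medium: 2% charcoal-stripped FBS. Treatment: 16 h, 37 C. Reagent incubation: 30 min, RT.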

[8] = molecular target: Nuclear receptor ROR-gamma (Homo sapiens) (UniProt P51449); test: qHTS assay to identify small molecule antagonists of the retinoid-related orphan receptor gamma (ROR-gamma) signaling pathway (AID 1159521; active = well fitted curve in the direction sought with a large enough effect in the repeat runs; an effect the other way counts as inactive or inconclusive; note: nearly all actives have a fitted effect of over 50% in size; note: potency is the fitted concentration of half-maximal effect)
In short: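 Inducible-expression reporter assay: doxycycline (1 uM final) switched on RORγ in CHO cells bearing a ROR response element-luciferase construct, with test compounds present from 2 h beforehand. Decreased luminescence after 16 h defined antagonist activity.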

[9] = qHTS assay to identify small molecule agonists of the AP-1 signaling pathway - cell viability counter screen (AID 1159525); note: nearly all actives have a fitted effect of over 55% in size
In short: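 Same-well cytotoxicity counter screen of the Tox21 10K library in ME-180 cells. The readout is ATP-dependent luminescence after 5 h compound treatment. Data are normalised to DMSO and tetra n-octyl ammonium bromide controls.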

[10] = qHTS assay to identify small molecule agonists of the AP-1 signaling pathway (AID 1159526); note: % is set by controls: 0 for no effect and ±100 for the full control effect

CN(C)CCN(Cc1ccccc1)c1ccccn1
inactive: Potency [1] | Potency [2] | Potency [3] | Potency [4] | Potency [5] | Potency [6] | Potency [7]

O=C(Nc1ccccc1)c1ccccc1O
inactive: Potency [1] | Potency [2] | Potency [3] | Potency [4] | Potency [8] | Potency [9] | Potency [10]

CC(C)CC(=O)C1C(=O)c2ccccc2C1=O
active: Potency [8] 17.2 µM
inactive: Potency [2] | Potency [3] | Potency [4] | Potency [9] | Potency [10] | Potency [7]

Cc1cc(N)c2cc(NC(=O)Nc3ccc4nc(C)cc(N)c4c3)ccc2n1
inactive: Potency [2] | Potency [3] | Potency [4] | Potency [5] | Potency [7]

CCCn1cnc2c1c(=O)n(CCCCC(C)=O)c(=O)n2C
inactive: Potency [1] | Potency [2] | Potency [3] | Potency [4] | Potency [5] | Potency [10] | Potency [7]

CCOc1ccc(N)c([N+](=O)[O-])c1
inactive: Potency [1] | Potency [2] | Potency [3] | Potency [4] | Potency [8] | Potency [9] | Potency [10] | Potency [7]

C#Cc1cccc(Nc2ncnc3cc(OCCOC)c(OCCOC)cc23)c1
inactive: Potency [1] | Potency [2] | Potency [3] | Potency [4] | Potency [5] | Potency [7]

COc1cc(Cl)c(OC)cc1N
inactive: Potency [2] | Potency [3] | Potency [4] | Potency [5] | Potency [10] | Potency [7]

NCCCN1CCOCC1
inactive: Potency [2] | Potency [3] | Potency [4] | Potency [5] | Potency [10] | Potency [7]

COc1cc(C(=O)OCCCN2CCCN(CCCOC(=O)c3cc(OC)c(OC)c(OC)c3)CC2)cc(OC)c1OC
inactive: Potency [2] | Potency [3] | Potency [4] | Potency [8] | Potency [10] | Potency [7]

CC(C)(C)Cl
inactive: Potency [1] | Potency [2] | Potency [3] | Potency [4] | Potency [5] | Potency [10] | Potency [6] | Potency [7]

CC(C)(O)c1ccc(CNC(=O)c2cccnc2Oc2ccc(F)cc2)cc1
inactive: Potency [1] | Potency [2] | Potency [3] | Potency [4] | Potency [5] | Potency [10]

NS(=O)(=O)c1ccc(N2CCCCS2(=O)=O)cc1
inactive: Potency [1] | Potency [2] | Potency [3] | Potency [4] | Potency [5] | Potency [10] | Potency [6]

C=C(C)C(=O)OCCO
inactive: Potency [1] | Potency [2] | Potency [3] | Potency [4] | Potency [5] | Potency [10] | Potency [6] | Potency [7]

Nc1cccc(S(=O)(=O)c2cccc(N)c2)c1
inactive: Potency [1] | Potency [2] | Potency [3] | Potency [4] | Potency [5] | Potency [10] | Potency [6] | Potency [7]

C=CC(=O)OCCOCCOCCOCCOC(=O)C=C
active: Potency [8] 12.3 µM and 8.56 µM
inactive: Potency [2] | Potency [3] | Potency [4] | Potency [9]

COc1ccc(C(=O)N2CCN(CC(=O)N3CCOCC3)CC2)cc1
inactive: Potency [1] | Potency [2] | Potency [3] | Potency [4] | Potency [8] | Potency [10] | Potency [7]

O=C1C(O)=C(O)C(=O)C(O)=C1O
inactive: Potency [1] | Potency [2] | Potency [3] | Potency [4] | Potency [5] | Potency [10] | Potency [6] | Potency [7]

c1ccc(-c2ccccn2)nc1
inactive: Potency [1] | Potency [2] | Potency [3] | Potency [4] | Potency [5] | Potency [6]

CCCCO
inactive: Potency [1] | Potency [2] | Potency [3] | Potency [4] | Potency [5] | Potency [10]

CN(C)c1ccc(/C=C/c2ccc([N+](=O)[O-])cc2)cc1
inactive: viability change, negative = cytotoxic [1] 7.13% [at 6.95 µM] | activity, negative = cytotoxic [2] -0.218% [at 6.95 µM] | activation [3] -8.84% [at 6.95 µM] | activity, negative = cytotoxicity [5] 1.18% [at 8.39 µM] | activity change, negative = inhibition [8] 127% [at 8.39 µM] | activation [10] -11.3% [at 6.97 µM]

CCCCCCCC/C=C\CCCCCCCC(=O)OCC
inactive: Potency [1] | Potency [2] | Potency [3] | Potency [4] | Potency [9] | Potency [10]

CN1CCN(C(c2ccccc2)c2ccccc2)CC1
inactive: Potency [2] | Potency [3] | Potency [4] | Potency [8] | Potency [7]

C/C=C/C=C/CO
inactive: Potency [2] | Potency [3] | Potency [4] | Potency [9] | Potency [10] | Potency [6] | Potency [7]

COC(C)OC
inactive: Potency [1] | Potency [2] | Potency [3] | Potency [4] | Potency [10] | Potency [6] | Potency [7]

Cc1cccc(C)c1OCC(=O)N[C@@H](Cc1ccccc1)[C@@H](O)C[C@H](Cc1ccccc1)NC(=O)[C@H](C(C)C)N1CCCNC1=O
active: Potency [2] 19 µM | Potency [8] 29.8 µM
inactive: Potency [1] | Potency [3] | Potency [4] | Potency [10]

CCOC(=O)NCCOc1ccc(Oc2ccccc2)cc1
active: Potency [8] 43.3 µM
inactive: Potency [1] | Potency [2] | Potency [3] | Potency [4]

C#CCN(C)CCCOc1ccc(Cl)cc1Cl
inactive: Potency [1] | Potency [2] | Potency [3] | Potency [5] | Potency [8] | Potency [10] | Potency [7]

CCC(C)O (centres undefined)
inactive: Potency [1] | Potency [2] | Potency [3] | Potency [4] | Potency [9] | Potency [10] | Potency [6] | Potency [7]

CCN(CC)CCNc1ccc(CNC=O)c2sc3ccc(OC)cc3c(=O)c12
inactive: Potency [2] | Potency [3] | Potency [4] | Potency [9] | Potency [10]
active: Potency [1] 43.6 µM | Potency [7] 3.09 µM

CNCCCN1c2ccccc2CCc2ccccc21
inactive: Potency [2] | Potency [3] | Potency [4] | Potency [9]

O=[N+]([O-])c1cccc(S(=O)(=O)O)c1
inactive: Potency [1] | Potency [2] | Potency [3] | Potency [4] | Potency [9] | Potency [10] | Potency [6]

Cc1cccc(C)c1NC(=O)CN(CC(=O)O)CC(=O)O
inactive: Potency [1] | Potency [2] | Potency [3] | Potency [4] | Potency [9] | Potency [10] | Potency [6] | Potency [7]

COc1ccc(C(=O)c2ccc(OC)cc2O)c(O)c1
inactive: Potency [1] | Potency [2] | Potency [3] | Potency [4] | Potency [8] | Potency [10]

O=C(NCCO[N+](=O)[O-])c1cccnc1
inactive: Potency [1] | Potency [2] | Potency [3] | Potency [4] | Potency [9] | Potency [6] | Potency [7]

Cc1oc(-c2ccccc2)nc1CCOc1cccc2c1ccn2CCC(=O)O
inactive: Potency [2] | Potency [3] | Potency [4] | Potency [9]
active: Potency [6] 17.4 µM

CCOC(=O)COC(=O)c1cc(Oc2ccc(C(F)(F)F)cc2Cl)ccc1[N+](=O)[O-]
inactive: Potency [1] | Potency [2] | Potency [3] | Potency [4] | Potency [9] | Potency [10] | Potency [7]
active: Potency [6] 24.5 µM

NC(=O)C(c1ccccc1)(c1ccccc1)[C@@H]1CCN(CCc2ccc3c(c2)CCO3)C1
inactive: Potency [1] | Potency [2] | Potency [3] | Potency [4] | Potency [10] | Potency [7]

CC1CCC(=O)C1=O (centres undefined)
inactive: Potency [2] | Potency [3] | Potency [4] | Potency [9] | Potency [10] | Potency [6] | Potency [7]

CCn1cc(C(=O)O)c(=O)c2cnc(N3CCNCC3)nc21
inactive: Potency [1] | Potency [2] | Potency [3] | Potency [4] | Potency [9] | Potency [10] | Potency [6] | Potency [7]

NCC(=O)O
inactive: Potency [2] | Potency [3] | Potency [4] | activation [10] -0.769% [at 15.8 µM] | activation [6] -2.92% [at 15.8 µM]

CCC(C)c1cc(C(C)(C)C)c(O)c(C(C)(C)C)c1 (centres undefined)
inactive: Potency [2] | Potency [3] | Potency [4] | Potency [9]

CCCCCCCCCCCCCCCCOS(=O)(=O)O
inactive: Potency [2] | Potency [3] | Potency [5] | Potency [8]

CCCCCCCCCCCc1ccccc1
inactive: Potency [1] | Potency [2] | Potency [3] | Potency [4] | Potency [10] | Potency [6] | Potency [7]

CCCCCCCCCc1ccc(OCCOCCO)cc1
active: Potency [1] 18.3 µM | Potency [8] 5.11 µM
inactive: Potency [2] | Potency [3] | Potency [4]
